Among all 94,000 compounds or so, about 6,200 (6.6%) were called active. Another 31% or so got no clear call; they are omitted. Calls come from the whole dose curve; as a rule, active = well fitted inhibition curve with a large enough effect; inconclusive = small, poorly fitted or top-dose-only effect; inactive = flat fitted curve, though single readings scatter. The list comes from a sample in which actives are over-represented; it also holds similar structures and randomly drawn compounds. Where a call stands in place of a potency, no number is given.
Assay: Cytotoxic Profiling in HEK 293 Cell Line of Diverse Libraries Using Quantitative High-Throughput Screening; note: nearly all actives have a fitted effect of over 60% in size
Settings: HEK 293 viability, ATP luminescence (CellTiter-Glo), 48-72 h; series mostly up to 115 µM
In short: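 HEK 293 cells at 250 cells/well were exposed to compounds by pintool transfer for 48 or 72 hr at 37 degree Celsius, 5% CO2. Viability was read as ATP-coupled luminescence with CellTiter-Glo after 10 min at room temperature.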
Potency is the fitted concentration of half-maximal effect.

SMILES	Potency
O=C(c1c(OCC2CC2)cc(=O)n2c1CCOCC2)N1CCCCCC1	inactive
CN(C)c1cccc(Nc2cc3c(cn2)NCCN(Cc2ccccc2)C3)c1	63.1 µM (active)
N#Cc1ccc(CN2CCC[C@H]2c2nc(-c3ccc(F)cn3)no2)cc1	inactive
COc1cccc(CNC(=O)c2cc(-c3ccc(Cl)nc3)nc3c2cnn3C)c1	inactive
COCC1CN(C2CCC2)CC12CCN(C(=O)C1CCN(C(C)=O)CC1)CC2 (stereo not given)	inactive
CC(C)(C)n1nnnc1C1CC2(CCOCC2)C(=O)N1Cc1cccc(F)c1 (stereo not given)	inactive
COc1ccc(-c2nc3ccncc3[nH]2)cc1	20 µM (active)
COc1ccc(CNC(=O)[C@H]2O[C@H](CCN3CCN(C)CC3)CC[C@@H]2O)cc1	inactive
N#Cc1cccc(NC(=O)O[C@@H]2CO[C@H]3[C@@H]2OC[C@@H]3Nc2nccc(-c3ccccc3)n2)c1	22.4 µM (active)
Cc1cc(C(=O)NCC2CCCN(Cc3nnc(-c4cccnc4)o3)C2)no1 (stereo not given)	inactive
CCOc1ccccc1NC(=O)CN1C(=O)C(c2ccccc2)=NC12CCCC2	79.4 µM (active)
CN(C)C[C@@H]1CN(S(C)(=O)=O)C[C@H]1NC(=O)c1ccc(C#N)cc1	inactive
COC(=O)c1nc(NC(=O)Cn2nc3c(cc2=O)CCCCC3)sc1C	inactive
CCCn1cnc2c1CN(S(=O)(=O)c1ccc(C#N)cc1)[C@H](C(=O)OC)C2	inactive
COc1ccc(C(=O)N2CCCC(C(=O)N3CCCC(c4nc5ccncc5[nH]4)C3)C2)cc1 (stereo not given)	inactive
O=C(NC1CCCN(c2ccc3nnc(C4CC4)n3n2)C1)c1ccccn1 (stereo not given)	inactive
c1coc(-c2ccnc3nc(C4CC4)nn23)c1	inactive
Cc1ncsc1C(=O)N1CCC2(CC1)OC(=O)N(Cc1ncccn1)C2(C)c1ccccc1 (stereo not given)	inactive
O=C(Cc1cccnc1)N1CCc2onc(-c3ccc(F)c(F)c3)c2C1	inactive
COc1ccc(NC(=O)c2cc3c(N(C)Cc4ccccc4)nc(C)cn3n2)cc1F	inactive
NC(=O)CCNC(=O)C1=C[C@@H](NC(=O)Nc2ccccc2Br)[C@@H](O)[C@H](O)C1	inactive
COc1ccccc1C(=O)N1CCC2(C1)C(=NC1CCCC1)NC(=O)N2c1cccnc1 (stereo not given)	inactive
COc1ccc(CNC(=O)c2cc3n(n2)CC(c2ccc4c(c2)OCO4)OC3)c(OC)c1 (stereo not given)	35.5 µM (active)
O=C(C1CCCN(c2ccnc3ccnn23)C1)N1CCCCC1 (stereo not given)	inactive
O=C(c1ccncc1)N1CCN(c2ccc(Cl)nn2)C(=O)C1	inactive

SMILES	Potency
O=C(CCc1ccc2c(c1)CNCCO2)NCC1CC1	inactive
COc1cccc([S+](=O)([O-])N2CCCC3(CC(c4cccc(C(F)(F)F)c4)=NO3)C2)c1 (stereo not given)	inactive
COc1ccc(C(=O)N2CCCC(c3nc(-c4cnccn4)no3)CCNC(=O)CC2)c(OC)n1 (stereo not given)	inactive
Cc1cc(S(=O)(=O)N2CCCN(C)c3ccccc32)ccc1F	79.4 µM (active)
Cc1cnc(C)n1CCN	inactive
CCCCN1C(=O)[C@@H]2C[C@@H](O)CN2C2(CN(CC(C)C)C2)C1=O	inactive
CNC(=O)c1cc(C)nc2onc(C3CCCN(C(=O)c4ccccn4)C3)c12 (stereo not given)	inactive
O=C1CN(C(=O)c2ccc(-n3cccn3)cc2)CC(OCc2ccccc2)CN1Cc1cccnc1 (stereo not given)	inactive
COCCN1C(=O)[C@@H]2C[C@@H](CN2C(=O)Nc2ccccc2)Oc2ccccc21	inactive
CNC(=O)c1cc(C2CC2)nc2onc(C3CCN(C(=O)Nc4ccccc4)C3)c12 (stereo not given)	inactive
Cc1ccccc1S(=O)(=O)N1CCN(C(=O)N2CC3CC(C2)[C@H]2CCCC(=O)N2C3)CC1 (stereo not given in full)	inactive
CCOc1cc(C)c(CN2C[C@@H](CN(C)C)C[C@H](CO)C2)cc1C(C)C	35.5 µM (active)
Cc1cc(C(=O)N2CCCCC2c2noc(COc3ccc(F)cc3)n2)nn1C (stereo not given)	inactive
COc1ccccc1NC(=O)N1CCC2(CCNC(=O)CC2)CC1	inactive
O=C(NCCCN1CCCCC1)C1CCN(C(=O)N2CC3CC(C2)[C@H]2CCCC(=O)N2C3)CC1 (stereo not given in full)	inactive
COc1ccc(-c2ccc(C(=O)NCc3ccc(F)cc3)cc2)nn1	inactive
CCOCC(=O)N1[C@@H]2CC[C@H]1CC(NC(=O)c1ccc(F)cc1)C2 (stereo not given in full)	inactive
COCCN1C(=O)Cc2ccccc2C1C(=O)NCC1CCCCC1 (stereo not given)	inactive
O=C(c1cccc(F)c1)N1CCCC(c2nccn2Cc2cscn2)C1 (stereo not given)	inactive
COCCn1c(C)cnc1CC1CCN(C(=O)c2ccc(OC)cc2OC)CC1	inactive
CCC(C)NC(=O)Cc1csc2nc(C)c(-c3cc(C)n(-c4ccc(C(C)C)cc4)n3)c(=O)n12 (stereo not given)	inactive
CCc1nc2c(c(-c3ccc(OC)cc3)n1)CCN(CC1CCCCC1)CC2	inactive
O=S(=O)(c1ccccc1)N1CCC(F)(c2nc(Cc3ccccc3)no2)CC1	44.7 µM (active)
Cc1ccc(OCc2nc(C3CCN(C(=O)c4noc(C)c4CN4CCCCC4)CC3)no2)cc1	31.6 µM (active)
Cc1nnc2ccc(N3CCC(NC(=O)c4ccccc4Cl)C3)nn12 (stereo not given)	inactive

— PubChem BioAssay AID1345083 (National Center for Advancing Translational Sciences (NCATS), 2018)
